Screening data (PubChem)
The list is not random: actives were taken first. Their share in the collection is about 1.5%.
E-sel TNF inh – E-selectin induction blockers in HUVEC – imaging, immunofluorescence, high content, primary screen. 120,000 tested, 0.71% active. inhibition, % at 2 µM. HUVEC TNFa-induced E-selectin immunofluorescence;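 active means inhibition above the batch mean plus 3 SD, and confirmed as a hit on visual image review, cut at about 43% in these data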;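 further: 0% = TNF-stimulated DMSO wells and 100% = unstimulated control wells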
F-actin modifier – modifiers of F-actin cytoskeleton organization, primary screen, imaging, HUVEC, phalloidin staining, high-content imaging. 91,000 tested, 0.18% active. HUVEC TNFa F-actin phalloidin imaging. AID 836, 2007. inhibition, % at 2 µM;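 active means inhibition above the batch mean plus 3 SD and confirmed as a hit by visual image inspection, cut at about 30% in these data, passing the limit was not always enough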
VCAM1 TNFa inh – inhibitors of TNFa-induced VCAM1 expression, primary screen, imaging, HUVEC, TNFa stimulus, immunofluorescence; 95,000 tested, 0.48% active; inhibition, % at 2 µM; AID 802, 2007; HUVEC TNFa-induced VCAM-1 immunofluorescence, high-content imaging;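 active means inhibition above the batch mean plus 3 SD, with images confirmed as a hit by eye, cut at about 37% in these data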;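 further: 0% = TNF-stimulated DMSO wells and 100% = unstimulated control wells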
MRP-1 activ – H69AR viability gain despite doxorubicin, primary screen, MRP-1 activator project, H69AR cells, CellTiter-Glo. viability increase, % at 10 µM. AID 799, 2007. viability rescue. 140,000 tested, 0.61% active;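 active means viability gain under doxorubicin at or above a set limit, the compound median plus 3 SD, cut at about 4.7% in these data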;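 further: MRP-1 overexpressing cells given doxorubicin 25 µM after compound pretreatment; 18-22 h compound pretreatment then 72 h with doxorubicin before readout; 0% = doxorubicin-only wells and 100% = vehicle-treated cells without doxorubicin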
MRP resist rev – reversal of MRP1-mediated doxorubicin resistance, primary screen, H69AR cells, doxorubicin co-treatment; H69AR cells + 2 uM doxorubicin, CellTiter-Glo, 72 h; differential viability (reversal), % at 10 µM; 85,000 tested, 0.04% active; AID 602, 2007;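 active means viability drop by adding the cancer drug above about 55%, with treated viability meeting a 40% cutoff, limit read from the data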;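 further: viability without doxorubicin minus viability with 2 µM doxorubicin for each compound; larger differential means the compound sensitizes cells more to doxorubicin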
Numbers without * were called inactive; x = no result shown.

SMILES	E-sel TNF inh	F-actin modifier	VCAM1 TNFa inh	MRP-1 activ	MRP resist rev
CCOC(=O)COc1ccc2ccccc2c1/C=C/[N+](=O)[O-]	x	x	x	-4.3	x
COC(=O)c1ccccc1NC(=O)c1cccs1	-38.2	11.3	-10.1	-1.3	56.1*
COc1cccc(Nc2nc3ccccc3nc2-n2nc(C)cc2C)c1	x	-9.8	1.9	5.6*	-1.8
COCCn1c(SCC(=O)Nc2ccc(S(=O)(=O)N(C)C)cc2)nc2ccccc21	-2.3	x	-24.8	-4.9	-15.5
O=C(CSc1nnc2c(Cl)cc(Cl)cn12)N1CCN(c2ccc(F)cc2)CC1	-51.4	x	x	-2.5	x
CC(C)(C)c1nc(N2CCN(C(=O)c3ccco3)CC2)c2nnn(Cc3ccccc3)c2n1	18.5	-6.9	1.4	3.0	-17.1
COc1cccc(-c2ccc(SCC(=O)N3CCc4ccccc43)nn2)c1	x	x	x	-2.5	x
COc1ccccc1NC(=O)c1ccc(S(=O)(=O)N2CCCC2)cc1	99.5*	-1.1	7.0	-0.8	9.1
CC(=O)C1=C(C)NC(SCC(=O)c2ccccc2)=C(C#N)C1CC(C)C (stereo not given)	2.4	3.5	1.6	-0.6	-11.6
Cc1c(-c2ccn[nH]2)cc(NC(=O)c2ccc(Cl)cc2)c(=O)n1N	-5.7	x	x	x	x
CCOC(=O)C1CCN(Cc2ccccc2C)CC1	7.7	30.3*	-10.6	-0.1	-14.3
CCN1C(=O)c2cccc3c(NC(=O)c4cccc(N5C(=O)CCC5=O)c4)ccc1c23	60.1*	-25.3	0.9	-1.6	9.9
O=C(Nc1nc2c(s1)COc1ccccc1-2)c1cccs1	9.1	-2.0	12.2	-4.5	7.4
CC1CCCC(C)N1c1nnc(NC(=O)c2cc(-c3ccc(Br)cc3)on2)s1 (stereo not given)	-1.3	-20.9	4.8	0.1	x
CN(C)c1ccnc(NCc2ccccc2)c1C#N	-29.6	8.1	-19.5	2.0	x
Cc1nc2c(sc3nc4c(cc32)COC(C)(C)C4)c(=O)o1	81.3*	-1.1	-0.9	-0.7	x
CC(=O)c1ccc(N(C(=O)Cn2nnc(-c3ccccc3)n2)C(C(=O)NC2CCCCC2)c2ccccn2)cc1 (stereo not given)	x	x	x	-2.2	x
Cc1c(Cl)cccc1-c1ccc(C(=O)N2CCN(c3ccc([N+](=O)[O-])cc3)CC2)o1	x	25.9	13.0	-2.1	x
COc1cccc(OCCn2cc(C(=O)c3ccco3)c3ccccc32)c1	-7.4	-12.9	21.9	-0.7	-7.6
CCN(CC)c1ccc2cc(-c3nc4ccccc4n3C)c(=O)oc2c1	x	-23.4	70.5*	-1.1	-9.2
CCCOC(=S)NC(=O)c1sc2ccccc2c1Cl	-7.2	4.6	-18.4	5.7*	x
CCCOc1ccc(C(=O)C(CN2CCOCC2)c2ccccc2)cc1 (stereo not given)	17.6	-1.9	50.0*	-7.5	-3.5
Cc1ccc(NC(=O)c2noc3c2CCc2ccccc2-3)cc1	5.7	x	9.8	-1.5	-16.5
COc1ccc(CNC(=O)c2sc3nc4c(c(C(F)(F)F)c3c2N)CCC4)cc1	x	x	x	2.2	x
CCc1nc2oc3ccccc3c(=O)c2c(=O)n1CCOC	x	-43.2	87.0*	-3.1	4.1
SMILES	E-sel TNF inh	F-actin modifier	VCAM1 TNFa inh	MRP-1 activ	MRP resist rev
COc1ccc(C(=O)c2sc3nc(C)cc(-c4cccs4)c3c2N)cc1OC	x	x	x	-1.1	x
O=C(N/N=C/c1ccc(O)cc1)c1ccc(COc2cc(Cl)ccc2Cl)o1	96.0*	-40.0	22.9	-4.0	x
COc1ccc([N+](=O)[O-])cc1NC(=O)C1CCCCC1C(=O)O (stereo not given)	5.5	x	x	-0.3	x
O=C(CCN1C(=O)CSC1=O)Nc1ccccc1	11.6	29.2	2.6	0.3	-0.5
CC(C)c1ccc(CN2CCC(C(=O)NCc3cccnc3)CC2)cc1	19.6	4.3	17.5	-2.6	-11.4
COc1ccccc1C1/C(=C(/O)c2ccc(C)cc2)C(=O)C(=O)N1CCN1CCOCC1 (stereo not given)	69.5*	x	x	-0.2	1.4
CCN(Cc1cc2cc(C)ccc2[nH]c1=O)C(=O)c1cccc(OC)c1	x	-65.1	90.4*	-1.9	-6.9
CCN(CC)c1ccc(/C=N/NC(=O)c2c(Cl)cnn2C)c(O)c1	x	x	x	-0.5	x
Cc1oc2c(C)c(O)ccc2c(=O)c1-c1cnn(-c2ccccc2)c1	59.2*	-17.5	12.8	0.0	-16.4
CCOC(=O)c1ccc(NC(=O)Nc2ccc3c(c2)OCCO3)cc1	-14.4	28.3	-7.8	-1.9	-9.3
C=CCOc1ccc(CNc2nn[nH]n2)cc1OC	1.2	12.1	-32.9	-1.9	x
O=C1c2cccc3cccc(c23)C(=O)N1c1cccnc1	2.2	6.7	9.1	2.6	-19.4
O=C(CCN1CCN(Cc2ccccc2)CC1)Nc1ccccc1Cl	x	x	x	-2.2	x
Cc1ccc(NC(=O)CSc2nnc(C)n2-c2ccccc2)cc1	-2.9	13.1	-1.0	6.8*	1.1
N#Cc1c(-c2ccccc2)[nH]c(=S)[nH]c1=O	22.6	x	7.0	4.7*	23.1
Oc1ccc(N2CCN(c3ncnc4sc5c(c34)CCC5)CC2)cc1	x	23.1	86.3*	-3.4	-17.6
C1CCC(c2nn3c(-c4n[nH]c5c4CCC5)nnc3s2)CC1	43.7	-17.0	-5.6	-0.9	-3.3
O=C(Nc1ccc(Cl)cc1C(=O)N1CCOCC1)c1cccc([N+](=O)[O-])c1	x	x	x	-2.0	x
O=C(Nc1cc2ccccc2oc1=O)c1ccccc1	72.1*	x	x	x	x
CN(c1ccccc1)S(=O)(=O)c1ccc(NC(=S)Nc2ccccc2)cc1	87.4*	5.8	-15.1	-3.5	x
CC1CN(C(=O)/C(C#N)=C2\N=C(NC(=O)c3ccccc3Cl)c3ccccc32)CC(C)O1 (stereo not given)	92.7*	x	x	-2.3	x
CSc1ncccc1C(=O)Nc1ccc(S(=O)(=O)Nc2nccs2)cc1	x	x	x	-1.4	x
CCN1CCCC1CNC1=NCCCCC1 (stereo not given)	71.0*	13.8	4.2	-0.6	-16.1
CNc1c([N+](=O)[O-])cnn1-c1ccc(Cl)cc1	-35.6	50.0*	6.8	0.4	x
Cc1cc(=O)oc2c1ccc1oc(/C(=N/O)c3ccccc3)c(C)c12	12.7	-14.6	7.2	10.1*	-9.7
Cc1ccc(NC(=O)Cn2nnc(-c3ccccc3NC(=O)c3cccs3)n2)cc1	-69.8	-2.8	60.3*	-2.2	-5.2
O=C(c1ccco1)N1CCN(c2nc(C3CC3)nc3c2nnn3Cc2ccccc2Cl)CC1	23.1	8.2	-23.1	7.0*	-6.1
